Where a name gives a salt, the structure may show the parent alone. ± gives the standard deviation of the averaged measurements.
Legend:
Assay in all cases: growth (OD600 after 10 h); higher = more growth (less inhibition)
[1] = system: E. coli TESEC Alr+ wild-type control; settings: compound 0.1 mM; raw OD600 reference: median of DMSO wells 0.241, cell-free background 0.041
Description: (§1)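 TESEC Mtb Alr E. coli, or the Alr+ wild-type control, in 384-well plates with Prestwick library compounds at 0.1 mM and 1% DMSO, across arabinose induction levels of 1E3 to 1E7 nM. Growth is read as OD600 after 10 h at 37 °C in triplicate biological replicates.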

[2] = system: E. coli TESEC Mtb Alr; settings: compound 0.1 mM
Description: as §1

[3] = system: E. coli TESEC Mtb Asd; settings: compound 0.1 mM
Description: (§2)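 TESEC E. coli strains in which the native enzyme is deleted and replaced by arabinose-inducible Mtb Asd, DapB, CysH or TrpD, each grown in its selective medium. Strains were screened against the Prestwick library at 0.1 mM and 1% DMSO in 384-well format at low and high arabinose induction. Growth is read as OD600 after 10 h in triplicate.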

[4] = system: E. coli TESEC Mtb DapB; settings: compound 0.1 mM
Description: as §2

[5] = system: E. coli TESEC Alr+ wild-type control; settings: compound 0.1 mM; raw OD600 reference: median of DMSO wells 0.49, cell-free background 0.052
Description: (§3)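 TESEC Mtb Alr E. coli (ΔaraC ΔtolC ΔentC Δalr ΔdadX, arabinose-inducible Mtb Alr) or the Alr+ wild-type control strain, grown in defined M9-fructose medium without D-alanine in 96-well plates with Prestwick library compounds at 0.1 mM and 1% DMSO. Low Alr induction is 0.1 µM arabinose and high induction is 10 mM arabinose.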

[6] = system: E. coli TESEC Mtb Alr; settings: compound 0.1 mM; remark: listed apart in the source
Description: as §3

[7] = arabinose 1000 nM, raw OD600 reference: median of DMSO wells 0.294, cell-free background 0.041
[8] = arabinose 10000 nM, raw OD600 reference: median of DMSO wells 0.264, cell-free background 0.041
[9] = arabinose 100000 nM, raw OD600 reference: median of DMSO wells 0.201, cell-free background 0.041
[10] = arabinose 1000000 nM, raw OD600 reference: median of DMSO wells 0.193, cell-free background 0.041
[11] = arabinose 10000000 nM, raw OD600 reference: median of DMSO wells 0.146, cell-free background 0.041
[12] = arabinose induction (level): High, raw OD600 reference: median of DMSO wells 0.331, cell-free background 0.041
[13] = arabinose induction (level): Low, raw OD600 reference: median of DMSO wells 0.417, cell-free background 0.041
[14] = arabinose induction (level): High, raw OD600 reference: median of DMSO wells […], cell-free background 0.041
[15] = arabinose induction (level): Low, raw OD600 reference: median of DMSO wells 0.227, cell-free background 0.041
[16] = arabinose 100 nM, raw OD600 reference: median of DMSO wells 0.413, cell-free background 0.052
[17] = arabinose 10000000 nM, raw OD600 reference: median of DMSO wells […], cell-free background 0.052

Structure (SMILES) | growth [1] | growth [2, 7] | growth [2, 8] | growth [2, 9] | growth [2, 10] | growth [2, 11] | growth [3, 12] | growth [3, 13] | growth [4, 14] | growth [4, 15] | growth [5] | growth [6, 16] | growth [6, 17]
N=C(N)NCCN1CCCCCCC1 [Guanethidine sulfate] | 0.255 ± 0.0095 | 0.298 ± 0.027 | 0.266 ± 0.0054 | 0.24 ± 0.012 | 0.173 ± 0.011 | 0.168 ± 0.011 | 0.291 ± 0.094 | 0.366 ± 0.069 | 0.205 ± 0.0096 | 0.247 ± 0.008 | 0.468 ± 0.04 | 0.419 ± 0.008 | 0.384 ± 0.015
N#Cc1ccc(C(c2ccc(C#N)cc2)n2cncn2)cc1 [Letrozole] | 0.2404 ± 0.0017 | 0.308 ± 0.006 | 0.253 ± 0.0064 | 0.243 ± 0.028 | 0.16 ± 0.0045 | 0.146 ± 0.0044 | 0.243 ± 0.06 | 0.356 ± 0.086 | 0.213 ± 0.018 | 0.24 ± 0.032 | 0.502 ± 0.046 | 0.394 ± 0.016 | 0.309 ± 0.016
Nc1ccn([C@H]2CC[C@@H](CO)O2)c(=O)n1 [Zalcitabine] | 0.246 ± 0.0044 | 0.2977 ± 0.0013 | 0.279 ± 0.014 | 0.198 ± 0.035 | 0.172 ± 0.0063 | 0.1518 ± 0.00067 | 0.288 ± 0.037 | 0.407 ± 0.035 | 0.204 ± 0.015 | 0.24 ± 0.04 | 0.4783 ± 0.0003 | 0.409 ± 0.016 | 0.353 ± 0.02
NC(=O)OCC(COC(N)=O)c1ccccc1 [Felbamate] | 0.24 ± 0.0061 | 0.288 ± 0.0029 | 0.26 ± 0.0095 | 0.201 ± 0.023 | 0.204 ± 0.0095 | 0.137 ± 0.0061 | 0.423 ± 0.044 | 0.316 ± 0.031 | 0.224 ± 0.0049 | 0.212 ± 0.0076 | 0.608 ± 0.097 | 0.405 ± 0.011 | 0.369 ± 0.025
CC(=O)c1ccc(S(=O)(=O)NC(=O)NC2CCCCC2)cc1 [Acetohexamide] | 0.253 ± 0.0047 | 0.284 ± 0.0099 | 0.242 ± 0.0032 | 0.191 ± 0.024 | 0.162 ± 0.0024 | 0.156 ± 0.0038 | 0.268 ± 0.082 | 0.455 ± 0.029 | 0.19 ± 0.0083 | 0.232 ± 0.024 | 0.526 ± 0.01 | 0.405 ± 0.0044 | 0.316 ± 0.0099
NC(=O)N1c2ccccc2CC(=O)c2ccccc21 [Oxcarbazepine] | 0.236 ± 0.0086 | 0.269 ± 0.015 | 0.256 ± 0.0035 | 0.211 ± 0.03 | 0.171 ± 0.0024 | 0.146 ± 0.0084 | 0.225 ± 0.042 | 0.322 ± 0.043 | 0.189 ± 0.0098 | 0.201 ± 0.019 | 0.601 ± 0.13 | 0.403 ± 0.0086 | 0.321 ± 0.0074
CCN(CC)C(=O)c1ccc(O)c(OC)c1 [Ethamivan] | 0.24 ± 0.0033 | 0.295 ± 0.0045 | 0.249 ± 0.0036 | 0.232 ± 0.013 | 0.181 ± 0.0058 | 0.138 ± 0.0057 | 0.388 ± 0.079 | 0.397 ± 0.041 | 0.196 ± 0.0081 | 0.2251 ± 0.0019 | 0.543 ± 0.12 | 0.406 ± 0.013 | 0.356 ± 0.02
NC(=O)N/N=C/c1ccc([N+](=O)[O-])o1 [Nitrofural] | 0.044 ± 0.00072 | 0.0426 ± 0.00078 | 0.04193 ± 0.00015 | 0.044 ± 0.0018 | 0.042 ± 0.00045 | 0.0427 ± 0.00084 | 0.0898 ± 0.0054 | 0.0756 ± 0.0054 | 0.11 ± 0.0086 | 0.145 ± 0.016 | 0.0529 ± 0.0016 | 0.0532 ± 0.0056 | 0.0522 ± 0.00076
CC1(C)S[C@@H]2[C@H](NC(=O)[C@H](C(=O)O)c3ccsc3)C(=O)N2[C@H]1C(=O)O [Ticarcillin sodium] | 0.256 ± 0.0056 | 0.296 ± 0.0051 | 0.28 ± 0.0035 | 0.2 ± 0.031 | 0.226 ± 0.0051 | 0.142 ± 0.0031 | 0.331 ± 0.056 | 0.305 ± 0.0068 | 0.178 ± 0.0019 | 0.196 ± 0.019 | 0.577 ± 0.095 | 0.419 ± 0.0051 | 0.354 ± 0.0093
CC(=O)Oc1ccccc1C(=O)O [Acetylsalicylic acid] | 0.242 ± 0.003 | 0.2936 ± 0.0015 | 0.292 ± 0.014 | 0.202 ± 0.019 | 0.19 ± 0.01 | 0.147 ± 0.0031 | 0.264 ± 0.051 | 0.314 ± 0.022 | 0.198 ± 0.016 | 0.237 ± 0.054 | 0.504 ± 0.027 | 0.413 ± 0.011 | 0.334 ± 0.012
CCOC(=O)C1=C(C)NC(C)=C(C(=O)OCC)C1c1ccccc1/C=C/C(=O)OC(C)(C)C [Lacidipine] | 0.2596 ± 0.0023 | 0.308 ± 0.013 | 0.247 ± 0.0068 | 0.201 ± 0.017 | 0.119 ± 0.0029 | 0.156 ± 0.0078 | 0.299 ± 0.12 | 0.346 ± 0.043 | 0.157 ± 0.0032 | 0.182 ± 0.0034 | 0.521 ± 0.056 | 0.429 ± 0.017 | 0.322 ± 0.023
NC(=O)c1cc[n+](CC2=C(C(=O)[O-])N3C(=O)[C@@H](NC(=O)[C@@H](c4ccccc4)S(=O)(=O)O)[C@H]3SC2)cc1 [Cefsulodin sodium salt] | 0.257 ± 0.0041 | 0.309 ± 0.014 | 0.235 ± 0.007 | 0.228 ± 0.006 | 0.2032 ± 0.0015 | 0.145 ± 0.0069 | 0.33 ± 0.084 | 0.423 ± 0.028 | 0.211 ± 0.013 | 0.245 ± 0.015 | 0.636 ± 0.015 | 0.366 ± 0.012 | 0.356 ± 0.014
N[C@@H](C(=O)N[C@@H]1C(=O)N2C(C(=O)O)=C(Cl)CC[C@H]12)c1ccccc1 [Loracarbef] | 0.251 ± 0.0037 | 0.318 ± 0.0031 | 0.224 ± 0.0093 | 0.211 ± 0.024 | 0.175 ± 0.0071 | 0.151 ± 0.0052 | 0.362 ± 0.016 | 0.411 ± 0.0062 | 0.226 ± 0.017 | 0.234 ± 0.014 | 0.529 ± 0.067 | 0.0487 ± 0.0051 | 0.324 ± 0.024
Nc1ccn([C@@H]2CS[C@H](CO)O2)c(=O)n1 [Lamivudine] | 0.239 ± 0.0031 | 0.292 ± 0.011 | 0.262 ± 0.0097 | 0.211 ± 0.037 | 0.209 ± 0.0042 | 0.144 ± 0.0079 | 0.353 ± 0.0047 | 0.425 ± 0.021 | 0.18 ± 0.013 | 0.207 ± 0.016 | 0.563 ± 0.13 | 0.407 ± 0.0069 | 0.357 ± 0.0056
CCCCOc1cc(C(=O)OCCN(CC)CC)ccc1N [Benoxinate hydrochloride] | 0.206 ± 0.0046 | 0.256 ± 0.016 | 0.25 ± 0.0055 | 0.177 ± 0.015 | 0.1482 ± 0.00091 | 0.143 ± 0.0029 | 0.27 ± 0.12 | 0.451 ± 0.059 | 0.183 ± 0.016 | 0.21 ± 0.036 | 0.476 ± 0.024 | 0.4124 ± 0.0014 | 0.33 ± 0.011
CN(C)c1ccc(O)c2c1C[C@H]1C[C@H]3[C@H](N(C)C)C(=O)C(C(N)=O)=C(O)[C@@]3(O)C(=O)C1=C2O [Minocycline hydrochloride] | 0.0402 ± 0.00064 | 0.0422 ± 0.00083 | 0.0402 ± 0.00026 | 0.0426 ± 0.00055 | 0.0397 ± 0.00075 | 0.0426 ± 0.00067 | 0.06847 ± 0.00055 | 0.0692 ± 0.0029 | 0.0606 ± 0.01 | 0.0519 ± 0.0019 | 0.0527 ± 0.00085 | 0.0623 ± 0.0026 | 0.0637 ± 0.0055
COC(=O)C1=C(C#N)NC(C)=C(C(=O)OC(C)C)C1c1cccc([N+](=O)[O-])c1 (stereo unspecified) [Nilvadipine] | 0.148 ± 0.0031 | 0.203 ± 0.014 | 0.2569 ± 0.001 | 0.164 ± 0.014 | 0.0883 ± 0.002 | 0.149 ± 0.033 | 0.16 ± 0.0063 | 0.325 ± 0.029 | 0.208 ± 0.019 | 0.214 ± 0.015 | 0.212 ± 0.16 | 0.429 ± 0.0067 | 0.06 ± 0.0039

From the supplement of paper PMC9262897, “Low-cost anti-mycobacterial drug discovery using engineered E. coli” (Nature Communications, 2022)
